# Assay results: PubChem BioAssay (EPA / NIEHS)
# Records with an inconclusive call do not appear. Calls of active or inactive are those of the source. The calls were made as follows, unless noted: active = hit-call score of the fitted dose curve at least 0.9, where 1 is the maximum; inactive = score below 0.9.
# Assays:
# [1] = target: Retinoic acid receptor RXR-alpha (Homo sapiens) (UniProt P19793); assay: TOX21_TR_RXR_BLA_Antagonist_Followup_ratio: Tox21 Thyroid Hormone Receptor beta Retinoid X Receptor alpha (RXRa) Antagonism Beta-lactamase (BLA) Follow-Up Assay, Ratio (AID 2283972; active = hit-call score of the fitted dose curve at least 0.9, where 1 is the maximum)
# Chain of Retinoic acid receptor RXR-alpha (Homo sapiens) (P19793 whole entry, looked up): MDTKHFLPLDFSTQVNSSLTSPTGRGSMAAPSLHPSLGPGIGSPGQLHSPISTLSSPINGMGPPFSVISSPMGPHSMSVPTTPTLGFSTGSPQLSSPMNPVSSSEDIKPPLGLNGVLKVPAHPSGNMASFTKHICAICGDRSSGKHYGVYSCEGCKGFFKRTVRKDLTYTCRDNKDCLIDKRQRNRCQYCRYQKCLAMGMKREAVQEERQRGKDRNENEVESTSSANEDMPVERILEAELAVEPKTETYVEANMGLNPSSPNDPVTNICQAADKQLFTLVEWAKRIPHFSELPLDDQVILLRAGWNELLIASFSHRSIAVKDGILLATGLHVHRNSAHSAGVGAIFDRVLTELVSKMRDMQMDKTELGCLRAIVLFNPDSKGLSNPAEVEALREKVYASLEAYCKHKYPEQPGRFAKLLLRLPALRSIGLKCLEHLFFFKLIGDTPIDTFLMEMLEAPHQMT
# How it was run: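 Compounds were tested in triplicate at 11 concentrations on RXRa-bla HEK293T cells for 16 h. Substrate cleavage ratio, normalized to DMSO, gave the endpoint.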
# [2] = TOX21_TR_RXR_BLA_Antagonist_Followup_viability: Viability Assessment in the Tox21 Thyroid Hormone Receptor beta Retinoid X Receptor alpha (RXRa) Antagonism Beta-lactamase (BLA) Follow-Up Assay (AID 2283979; active = hit-call score of the fitted dose curve at least 0.9, where 1 is the maximum)
# How it was run: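 RXRa-bla HEK293T cells (2,500/well, phenol red-free DMEM, 2% charcoal-stripped FBS) were attached 5 h, then exposed to compounds at 11 concentrations in triplicate for 16 h at 37C. Viability measured by CellTiter-Glo ATP luminescence, bidirectional fitting versus DMSO.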
# [3] = TOX21_TR_RXR_BLA_Agonist_Followup_viability: Viability Assessment in the Tox21 Thyroid Hormone Receptor beta Retinoid X Receptor alpha (RXRa) Agonism Beta-lactamase (BLA) Follow-Up Assay (AID 2283970; active = hit-call score of the fitted dose curve at least 0.9, where 1 is the maximum)
# How it was run: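 RXRa-UAS-bla HEK293T cells seeded at 2,500/well in phenol red-free DMEM with 2% charcoal-stripped FBS, exposed to compound 16h at 37C/5% CO2 in qHTS. Viability read by CellTiter-Glo ATP luminescence; bidirectional fitting against DMSO baseline, signal loss indicating cytotoxicity.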
# [4] = CCTE_Harrill_HTTr_Viability_DMEM_6hr: (Pilot) CCTE's 6-hour Cell Viability Assessment for the High-Throughput Transcriptomics (HTTr) Platform, in MCF-7 cells cultured in DMEM + 10% fetal bovine serum, Harrill Lab (AID 2283973)
# How it was run: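 MCF-7 cells in DMEM + 10% FBS, eight-point dilution series, 6 h exposure. Membrane integrity by propidium iodide exclusion with high-content imaging; bidirectional fit versus DMSO.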
# [5] = CCTE_Harrill_HTTr_Viability_DMEM_12hr: (Pilot) CCTE's 12-hour Cell Viability Assessment for the High-Throughput Transcriptomics (HTTr) Platform, in MCF-7 cells cultured in DMEM + 10% fetal bovine serum, Harrill Lab (AID 2283974)
# Description: This is a cell-based assay that evaluates cell viability using high content imaging to evaluate membrane integrity using propidium iodide dye exclusion in a 384 well format.One of seven assay components measured from the CCTE_Harrill_HTTr_Viability assay. This was part of a pilot experiment. This is a cell-based assay that evaluates cell viability in MCF-7 cells cultured in DMEM + 10% fetal bovine serum. High content imaging is used to evaluate membrane integrity using propidium iodide dye exclusion. Measurements are taken at 12 hours after chemical dosing in 384-well format.The assay component endpoint CCTE_Harrill_HTTr_Viability_DMEM_12hr was analyzed with bidirectional fitting relation to DMSO as the negative control and baseline of activity. Using a type of viability reporter to understand changes in cytotoxicity, gain-of-signal activity can be used to evaluate membrane integrity using propidium iodide dye exclusion. To generalize the intended target to other relatable targets, this assay endpoint is annotated to cell cycle, where the subfamily is cytotoxicity.
# Chemicals were tested in MCF7 cells in an eight point dilution series with a twelve hour exposure duration.
# [6] = CCTE_Harrill_HTTr_Viability_DMEM_24hr: (Pilot) CCTE's 24-hour Cell Viability Assessment for the High-Throughput Transcriptomics (HTTr) Platform, in MCF-7 cells cultured in DMEM + 10% fetal bovine serum, Harrill Lab (AID 2283975)
# How it was run: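 MCF-7 cells in DMEM with 10% FBS exposed for 24 hours to an eight-point dilution series. Membrane integrity by propidium iodide exclusion with high content imaging; bidirectional fit against DMSO.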
# [7] = CCTE_Harrill_HTTr_Viability_PRF_DMEM_6hr: (Pilot) CCTE's 6-hour Cell Viability Assessment for the High-Throughput Transcriptomics (HTTr) Platform, in MCF-7 cells cultured phenol red-free DMEM + 10% charcoal-stripped fetal bovine serum, Harrill Lab (AID 2283976)
# How it was run: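 MCF-7 cells in phenol red-free DMEM with 10% charcoal-stripped FBS exposed 6 hours to an eight-point dilution series. Propidium iodide exclusion imaged; curves fitted bidirectionally against DMSO.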
# [8] = CCTE_Harrill_HTTr_Viability_PRF_DMEM_12hr: (Pilot) CCTE's 12-hour Cell Viability Assessment for the High-Throughput Transcriptomics (HTTr) Platform, in MCF-7 cells cultured in phenol red-free DMEM + 10% charcoal-stripped fetal bovine serum, Harrill Lab (AID 2283977)
# How it was run: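 MCF-7 cells in phenol red-free DMEM with 10% charcoal-stripped FBS exposed 12 hours to an eight-point dilution series. Viability assessed by high-content imaging of propidium iodide exclusion; bidirectional fit versus DMSO.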
# [9] = CCTE_Harrill_HTTr_Viability_PRF_DMEM_24hr: (Pilot) CCTE's 24-hour Cell Viability Assessment for the High-Throughput Transcriptomics (HTTr) Platform, in MCF-7 cells cultured in phenol red-free DMEM + 10% charcoal-stripped fetal bovine serum, Harrill Lab (AID 2283980)
# How it was run: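 MCF-7 cells in phenol red-free DMEM with 10% charcoal-stripped FBS, eight-point dilution series, 24 h exposure. Membrane integrity by propidium iodide exclusion with high content imaging; bidirectional fit vs DMSO.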
# [10] = CCTE_Harrill_HTTr_Apoptosis_DMEM_6hr: (Pilot) CCTE's 6-hour Apoptosis Assessment for the High-Throughput Transcriptomics (HTTr) Platform, in MCF-7 cells cultured in DMEM + 10% fetal bovine serum, Harrill Lab (AID 2283981)
# How it was run: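 Caspase-3/7 activation read by high content imaging with CellEvent Caspase 3/7 Green in MCF-7 cells (DMEM + 10% FBS), 6 h after dosing; eight-point dilution series. Bidirectional fitting relative to DMSO baseline.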
smiles,measurement,setting,value
CN(C)c1ccc(C(=O)c2ccc(N(C)C)cc2)cc1,outcome,[1],inactive
same,outcome,[2],inactive
Clc1ccc(Cl)c(Cl)c1,outcome,[3],inactive
Cc1ccc(N)cc1,outcome,[3],inactive
COC(=O)Nc1nc2ccccc2[nH]1,outcome,[1],inactive
same,outcome,[2],inactive
CS(=O)(=O)NC(=O)c1cc(Oc2ccc(C(F)(F)F)cc2Cl)ccc1[N+](=O)[O-],outcome,[4],inactive
same,outcome,[5],inactive
same,outcome,[6],inactive
same,outcome,[7],inactive
same,outcome,[8],inactive
same,outcome,[9],inactive
same,outcome,[10],inactive
